Experimental findings from PubChem BioAssay (EPA / NIEHS) are described below.

The target of experiment [1] is Bile acid receptor (Homo sapiens) (UniProt Q96RI1). Nature of the experiment: ATG_IR1_CIS: Attagene CIS-FACTORIAL HepG2 Assay for human Nuclear Receptor Subfamily 1 Group H Member 4 (NR1H4), IR1 submotif (AID 2282946). To be noted: IR1 reporter transcription, actives raise or lower the signal. The essentials: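 Transient MRTU transfection, HepG2; 24 h dosing; RNA → RT-PCR → 6-FAM primer extension → HpaI digest → capillary electrophoresis fluorescence. Gain/loss of signal fitted relative to DMSO.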
Chain of Bile acid receptor (Homo sapiens) (Q96RI1 whole entry, looked up): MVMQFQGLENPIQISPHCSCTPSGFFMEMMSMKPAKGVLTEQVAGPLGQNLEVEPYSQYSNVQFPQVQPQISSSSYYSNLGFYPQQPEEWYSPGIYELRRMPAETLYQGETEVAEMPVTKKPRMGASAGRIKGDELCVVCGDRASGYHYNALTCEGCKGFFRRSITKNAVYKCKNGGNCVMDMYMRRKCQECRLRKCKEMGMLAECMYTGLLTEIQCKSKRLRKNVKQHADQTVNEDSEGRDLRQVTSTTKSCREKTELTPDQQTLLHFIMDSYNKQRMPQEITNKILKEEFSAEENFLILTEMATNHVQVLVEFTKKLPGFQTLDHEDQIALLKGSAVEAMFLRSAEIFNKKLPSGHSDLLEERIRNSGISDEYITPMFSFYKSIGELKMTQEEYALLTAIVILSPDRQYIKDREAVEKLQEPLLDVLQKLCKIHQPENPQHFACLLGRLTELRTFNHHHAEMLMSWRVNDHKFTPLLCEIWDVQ

Experiment [2] in a line: ATG_GRE_CIS: Attagene CIS-FACTORIAL HepG2 Assay for human Glucocorticoid Response Elements (GRE) (AID 2282947). To be noted: HepG2 GRE cis-reporter, Attagene multiplex mRNA; actives raise or lower the signal. The essentials: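 HepG2 cells transiently transfected with multiple cis-promoter reporter units measure endogenous TF activity; 24 h compound exposure. Reporter mRNA quantified by RT-PCR, FAM labelling, HpaI digestion and capillary electrophoresis; bidirectional fit vs DMSO baseline.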

The nature of experiment [3]: ATG_ISRE_CIS: Attagene CIS-FACTORIAL HepG2 Assay for human Interferon Regulatory Factor 1 (IRF1) binding to an Interferon-Stimulated Response Element (ISRE) (AID 2282948). To be noted: HepG2 ISRE cis-reporter (Attagene), mRNA transcription readout; actives raise or lower the signal. The essentials:
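Quantitation relies on labelled RT-PCR fragments separated by capillary electrophoresis. Human HepG2 cells bearing cis-promoter reporter constructs were treated 24 h; DMSO served as baseline for bidirectional fitting.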

Experiment [4] in a line: ATG_M_32_CIS: Attagene CIS-FACTORIAL HepG2 Assay for M32 Transcription Factor (Internal Marker) (AID 2282949).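 Further: background control marker of the multiplexed CIS panel rather than a real target.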 The conditions noted are these: HepG2 Attagene cis-factorial M32 reporter, mRNA; actives raise or lower the signal. The essentials: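 Following 24 h chemical exposure of HepG2 cells transiently expressing cis-promoter reporter constructs, reporter transcript levels were determined by RT-PCR with fluorescent labelling and capillary electrophoresis, then fitted bidirectionally against DMSO.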

Experiment [5] in a line: ATG_M_06_CIS: Attagene CIS-FACTORIAL HepG2 Assay for M06 Transcription Factor (Internal Marker) (AID 2282950). To be noted: HepG2 Attagene CIS-FACTORIAL M06 internal marker reporter; actives raise or lower the signal. The method in brief:
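Terse: HepG2, transient MRTU transfection (FuGene 6), 24 h dosing; total RNA, oligo(dT) RT, PCR, FAM label, HpaI cut, capillary electrophoresis; bidirectional fit vs DMSO baseline; background-control endpoint.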

The target in experiment [6] is Hypoxia-inducible factor 1-alpha (Homo sapiens) (UniProt Q16665). Nature of the experiment: ATG_HIF1a_CIS: Attagene CIS-FACTORIAL HepG2 Assay for human Hypoxia Inducible Factor 1 (HIF1A) (AID 2282951). To be noted: HepG2 Attagene cis-factorial HIF1a reporter transcription; actives raise or lower the signal. The essentials: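 HepG2, transient cis-reporter library, 24 h dosing. RNA → RT (oligo dT) → PCR → 6-FAM primer extension → HpaI → CE. Bidirectional curve fit vs DMSO.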
Chain of Hypoxia-inducible factor 1-alpha (Homo sapiens) (Q16665 whole entry, looked up): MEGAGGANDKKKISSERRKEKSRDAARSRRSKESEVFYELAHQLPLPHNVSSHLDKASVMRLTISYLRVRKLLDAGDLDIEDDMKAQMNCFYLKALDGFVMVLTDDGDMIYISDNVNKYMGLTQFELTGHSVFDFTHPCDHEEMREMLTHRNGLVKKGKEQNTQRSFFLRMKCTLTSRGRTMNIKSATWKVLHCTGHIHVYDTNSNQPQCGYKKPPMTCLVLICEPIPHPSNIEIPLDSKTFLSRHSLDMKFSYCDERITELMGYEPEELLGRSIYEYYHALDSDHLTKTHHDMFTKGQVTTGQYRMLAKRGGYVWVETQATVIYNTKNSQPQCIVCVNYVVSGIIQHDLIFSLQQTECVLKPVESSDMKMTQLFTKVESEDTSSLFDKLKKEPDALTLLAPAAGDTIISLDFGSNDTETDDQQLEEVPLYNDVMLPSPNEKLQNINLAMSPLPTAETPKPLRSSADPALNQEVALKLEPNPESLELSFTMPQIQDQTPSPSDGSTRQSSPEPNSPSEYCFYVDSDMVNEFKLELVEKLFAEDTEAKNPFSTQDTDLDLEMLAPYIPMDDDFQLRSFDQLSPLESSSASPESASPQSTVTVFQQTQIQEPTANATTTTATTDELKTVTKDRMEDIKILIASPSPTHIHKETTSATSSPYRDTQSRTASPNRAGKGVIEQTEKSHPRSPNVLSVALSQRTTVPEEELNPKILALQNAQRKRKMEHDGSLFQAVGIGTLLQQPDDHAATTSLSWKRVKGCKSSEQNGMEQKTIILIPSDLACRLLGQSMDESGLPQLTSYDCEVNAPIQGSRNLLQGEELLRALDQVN

Experiment [7] deals with Hepatocyte nuclear factor 6 (Homo sapiens) (UniProt Q9UBC0). Nature of the experiment: ATG_HNF6_CIS: Attagene CIS-FACTORIAL HepG2 Assay for human Hepatocyte Nuclear Factor 6 (HNF6) (AID 2282952). The conditions noted are these: HepG2 Attagene cis-factorial HNF6 reporter transcription; actives raise or lower the signal. The essentials:
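Multiplexed mRNA reporter assay in transfected HepG2; 24 h dosing; RT-PCR plus capillary electrophoresis fluorescence; DMSO-referenced bidirectional curve fitting.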

Experiment [8] is described as follows: ATG_MRE_CIS: Attagene CIS-FACTORIAL HepG2 Assay for human Metal Responsive Element (MRE) (AID 2282954). To be noted: HepG2 MRE cis-reporter transcription, Attagene multiplex; actives raise or lower the signal. The essentials: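 HepG2 cells transiently transfected with multiple cis-element reporter units measure endogenous MTF1-driven transcription. After 24 h compound exposure, reporter mRNA is quantified by RT-PCR with 6-FAM labelling, HpaI digestion and capillary electrophoresis; bidirectional fits versus DMSO.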

Experiment [9] is described as follows: ATG_PBREM_CIS: Attagene CIS-FACTORIAL HepG2 Assay for human Phenobarbital-responsive Enhancer Module (PBREM) (AID 2282955). The conditions noted are these: HepG2 PBREM cis-reporter, Attagene multiplexed transcription; actives raise or lower the signal. The essentials: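 HepG2, transient MRTU transfection, 24 h dosing; RNA → oligo(dT) RT → PCR → 6-FAM extension → HpaI → CE. Bidirectional fit vs DMSO.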

For experiment [10], the target named is Paired box protein Pax-6 (Homo sapiens) (UniProt P26367). In words: ATG_Pax6_CIS: Attagene CIS-FACTORIAL HepG2 Assay for human Paired Box 6 (PAX6) (AID 2282956). To be noted: HepG2 CIS-FACTORIAL PAX6 reporter transcription, RNA readout; actives raise or lower the signal. The essentials:
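After twenty-four hours of chemical exposure, transfected HepG2 cells are harvested for RNA. Cis-promoter reporter transcripts are amplified, fluorescently labelled and sized by capillary electrophoresis, with gain and loss of signal scored against DMSO.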

Experiment [11] is described as follows: ATG_PXRE_CIS: Attagene CIS-FACTORIAL HepG2 Assay for human Pregnane X Receptor Element (PXRE) (AID 2282957). The conditions noted are these: HepG2 Attagene CIS-FACTORIAL PXRE reporter, mRNA; actives raise or lower the signal. The method in brief: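 Cells: HepG2, transiently transfected reporter units under cis promoter control. Exposure: 24 h. Detection: reporter mRNA via RT-PCR/CE fluorescence; bidirectional fitting, DMSO-referenced.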

The target of experiment [12] is Transcription factor Sp1 (Homo sapiens) (UniProt P08047). In words: ATG_Sp1_CIS: Attagene CIS-FACTORIAL HepG2 Assay for human Specificity Protein 1 (Sp1) (AID 2282961). The conditions noted are these: HepG2 Sp1 cis-reporter transcription, actives raise or lower the signal. The essentials: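 Measures mRNA induction of an Sp1-linked reporter in HepG2 cells 24 h post-dosing. Multiplexed reporters read by RT-PCR and capillary electrophoresis; DMSO serves as negative control and baseline.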
Chain of Transcription factor Sp1 (Homo sapiens) (P08047 whole entry, looked up): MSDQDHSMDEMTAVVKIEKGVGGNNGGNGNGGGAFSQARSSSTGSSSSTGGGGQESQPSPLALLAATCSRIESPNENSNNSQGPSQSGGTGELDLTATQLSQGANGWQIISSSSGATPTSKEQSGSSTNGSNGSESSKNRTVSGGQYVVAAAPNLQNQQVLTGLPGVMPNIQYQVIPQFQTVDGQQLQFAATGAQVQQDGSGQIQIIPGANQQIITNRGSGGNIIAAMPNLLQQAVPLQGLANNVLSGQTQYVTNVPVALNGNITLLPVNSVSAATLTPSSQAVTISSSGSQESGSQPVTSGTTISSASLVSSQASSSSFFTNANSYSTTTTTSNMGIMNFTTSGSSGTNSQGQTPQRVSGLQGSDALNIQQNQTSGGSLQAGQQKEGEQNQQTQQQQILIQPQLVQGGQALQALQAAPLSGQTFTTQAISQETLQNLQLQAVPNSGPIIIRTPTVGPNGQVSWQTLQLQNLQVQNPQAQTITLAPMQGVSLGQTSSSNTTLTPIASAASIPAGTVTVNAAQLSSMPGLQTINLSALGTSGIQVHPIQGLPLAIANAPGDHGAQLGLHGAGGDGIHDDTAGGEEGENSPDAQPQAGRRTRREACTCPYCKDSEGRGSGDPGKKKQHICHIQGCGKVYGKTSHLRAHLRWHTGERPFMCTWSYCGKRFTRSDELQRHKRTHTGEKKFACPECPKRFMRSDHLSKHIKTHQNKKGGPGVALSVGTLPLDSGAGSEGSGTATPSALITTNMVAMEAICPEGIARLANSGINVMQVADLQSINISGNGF

Experiment [13] in a line: ATG_SREBP_CIS: Attagene CIS-FACTORIAL HepG2 Assay for human Sterol Regulatory Element Binding (SREBP) (AID 2282962). To be noted: HepG2 Attagene cis-factorial SREBP reporter, mRNA; actives raise or lower the signal. The essentials: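 Twenty-four hours after chemical dosing of transfected HepG2 cultures, reporter RNA was converted to cDNA, amplified, end-labelled with 6-FAM and resolved by capillary electrophoresis. Responses were fitted relative to DMSO.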

Experiment [14] has as its target Signal transducer and activator of transcription 3 (Homo sapiens) (UniProt P40763). Nature of the experiment: ATG_STAT3_CIS: Attagene CIS-FACTORIAL HepG2 Assay for human Signal Transducer and Activator of Transcription 3 (STAT3) (AID 2282963). The conditions noted are these: HepG2, Attagene cis-factorial STAT3 reporter transcription; actives raise or lower the signal. The essentials:
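HepG2 cells transiently transfected with cis-element-driven multiple reporter transcription units; after 24 h chemical exposure, reporter mRNA measured by RT-PCR, 6-FAM primer-extension labelling, HpaI digestion and capillary electrophoresis. Bidirectional fitting versus DMSO baseline.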

A short description of experiment [15]: ATG_TA_CIS: Attagene CIS-FACTORIAL HepG2 Assay for human TA Basal Promoter (AID 2282964). The conditions noted are these: HepG2 Attagene CIS-factorial TA basal promoter reporter; actives raise or lower the signal. The essentials: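 Transfected HepG2, 24 h compound exposure; RNA → RT-PCR → FAM primer extension → HpaI cut → CE fluorescence. Gain/loss-of-signal fitted against DMSO negative control. Background-control readout.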

A short description of experiment [16]: ATG_TCF_b_cat_CIS: Attagene CIS-FACTORIAL HepG2 Assay for human T-Cell-Factor with beta-catenin (TCF/b-cat) (AID 2282965). To be noted: HepG2 TCF/beta-catenin cis-reporter transcription, actives raise or lower the signal. The essentials:
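HepG2 cells transiently transfected with multiple cis-promoter-regulated reporter transcription units, so endogenous transcription factor activity is measured. Reporter mRNA read 24 hours after dosing by RT-PCR, fluorescent labelling and capillary electrophoresis; bidirectional fitting against DMSO.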

Experiment [17] addresses Heat shock factor protein 1 (Homo sapiens) (UniProt Q00613). In words: ATG_HSE_CIS: Attagene CIS-FACTORIAL HepG2 Assay for human Heat Shock Transcription Factor 1 (HSE) (AID 2282953). To be noted: HepG2 HSE cis-reporter, Attagene RNA transcription; actives raise or lower the signal. The essentials: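 Read-out: fluorescence of reporter-specific RT-PCR fragments separated by capillary electrophoresis. HepG2 carrying transfected cis-element reporter units; 24 h dosing; activity fitted in both directions relative to DMSO baseline.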

Experiment [18] is described as follows: ATG_Sox_CIS: Attagene CIS-FACTORIAL HepG2 Assay for human SRY-box transcription factor (SOX) (AID 2282960). To be noted: HepG2 Attagene cis-factorial SOX reporter, mRNA; actives raise or lower the signal. The method in brief: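 Cells were transfected with reporter constructs under cis-regulatory promoters, then exposed to chemicals for 24 h. Reporter transcripts were quantified by fluorescence after RT-PCR and capillary electrophoresis; activity was fitted in both directions against DMSO.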

Experiment [19] is described as follows: ATG_PPRE_CIS: Attagene CIS-FACTORIAL HepG2 Assay for human Peroxisome Proliferator-activated Response Element (PPRE) (AID 2282958). To be noted: HepG2 PPRE cis-element reporter, Attagene transcription factor profiling; actives raise or lower the signal. The essentials: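 Transcript-level reporter induction in transfected HepG2 cells after 24 h chemical exposure, quantified by fluorescence from RT-PCR products separated by capillary electrophoresis.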

Experiment [20] is described as follows: ATG_RORE_CIS: Attagene CIS-FACTORIAL HepG2 Assay for human RAR-related Orphan Receptor Element (RORE) (AID 2282959). The conditions noted are these: HepG2 Attagene cis-factorial RORE reporter, mRNA; actives raise or lower the signal. The essentials: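 Multiplexed reporter assay measuring mRNA induction from a cis promoter element in transiently transfected HepG2 cells after 24 h treatment. Detection via RT-PCR and capillary electrophoresis fluorescence; DMSO serves as baseline.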

Calls of active or inactive are those of the source. How the source made its calls: active means hit-call score of the fitted dose curve at least 0.9, where 1 is the maximum; inactive means score below 0.9.

Chain of Hepatocyte nuclear factor 6 (Homo sapiens) (Q9UBC0 whole entry, looked up): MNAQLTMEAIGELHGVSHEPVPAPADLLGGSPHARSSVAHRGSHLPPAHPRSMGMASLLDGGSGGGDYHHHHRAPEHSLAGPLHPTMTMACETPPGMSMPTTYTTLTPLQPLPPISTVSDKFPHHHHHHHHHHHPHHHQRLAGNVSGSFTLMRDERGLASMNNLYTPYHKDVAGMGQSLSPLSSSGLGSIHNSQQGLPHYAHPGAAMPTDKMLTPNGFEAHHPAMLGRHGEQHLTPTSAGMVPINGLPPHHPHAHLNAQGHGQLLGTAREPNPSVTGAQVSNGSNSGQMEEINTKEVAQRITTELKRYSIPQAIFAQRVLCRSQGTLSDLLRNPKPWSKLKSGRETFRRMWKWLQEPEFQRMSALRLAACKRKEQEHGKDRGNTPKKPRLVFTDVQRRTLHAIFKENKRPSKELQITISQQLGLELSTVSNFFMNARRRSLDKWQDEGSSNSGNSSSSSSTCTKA
Chain of Signal transducer and activator of transcription 3 (Homo sapiens) (P40763 whole entry, looked up): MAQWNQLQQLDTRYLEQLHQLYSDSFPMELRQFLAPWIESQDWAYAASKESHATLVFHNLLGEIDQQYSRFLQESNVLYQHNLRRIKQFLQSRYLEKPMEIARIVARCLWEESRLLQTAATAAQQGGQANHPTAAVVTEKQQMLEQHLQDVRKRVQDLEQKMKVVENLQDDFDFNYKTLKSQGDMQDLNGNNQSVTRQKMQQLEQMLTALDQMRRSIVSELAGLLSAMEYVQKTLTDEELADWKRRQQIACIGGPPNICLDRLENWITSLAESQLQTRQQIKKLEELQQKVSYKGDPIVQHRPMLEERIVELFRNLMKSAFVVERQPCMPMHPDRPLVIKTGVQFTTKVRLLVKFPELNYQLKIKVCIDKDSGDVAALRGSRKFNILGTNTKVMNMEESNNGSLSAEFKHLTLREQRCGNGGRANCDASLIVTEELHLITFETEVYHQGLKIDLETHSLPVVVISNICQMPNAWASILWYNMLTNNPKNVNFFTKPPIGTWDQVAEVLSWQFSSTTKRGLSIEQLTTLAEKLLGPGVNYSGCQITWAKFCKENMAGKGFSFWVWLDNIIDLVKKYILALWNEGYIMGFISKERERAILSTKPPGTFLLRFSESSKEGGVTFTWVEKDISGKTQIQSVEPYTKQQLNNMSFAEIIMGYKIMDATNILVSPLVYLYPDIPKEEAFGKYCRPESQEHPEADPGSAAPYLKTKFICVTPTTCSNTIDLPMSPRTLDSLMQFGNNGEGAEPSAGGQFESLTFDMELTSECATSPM
Chain of Paired box protein Pax-6 (Homo sapiens) (P26367 whole entry, looked up): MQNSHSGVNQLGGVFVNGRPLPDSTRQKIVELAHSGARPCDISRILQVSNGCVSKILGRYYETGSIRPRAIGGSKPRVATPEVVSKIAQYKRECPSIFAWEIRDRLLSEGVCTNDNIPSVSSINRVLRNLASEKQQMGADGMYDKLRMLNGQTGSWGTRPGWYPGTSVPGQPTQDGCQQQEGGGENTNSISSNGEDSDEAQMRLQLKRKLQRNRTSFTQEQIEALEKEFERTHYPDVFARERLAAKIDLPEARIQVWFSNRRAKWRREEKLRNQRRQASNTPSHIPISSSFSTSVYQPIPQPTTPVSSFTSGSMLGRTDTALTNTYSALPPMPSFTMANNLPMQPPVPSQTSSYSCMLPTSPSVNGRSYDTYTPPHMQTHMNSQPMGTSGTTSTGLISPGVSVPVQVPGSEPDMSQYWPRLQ
Chain of Heat shock factor protein 1 (Homo sapiens) (Q00613 whole entry, looked up, the tested form may be a part): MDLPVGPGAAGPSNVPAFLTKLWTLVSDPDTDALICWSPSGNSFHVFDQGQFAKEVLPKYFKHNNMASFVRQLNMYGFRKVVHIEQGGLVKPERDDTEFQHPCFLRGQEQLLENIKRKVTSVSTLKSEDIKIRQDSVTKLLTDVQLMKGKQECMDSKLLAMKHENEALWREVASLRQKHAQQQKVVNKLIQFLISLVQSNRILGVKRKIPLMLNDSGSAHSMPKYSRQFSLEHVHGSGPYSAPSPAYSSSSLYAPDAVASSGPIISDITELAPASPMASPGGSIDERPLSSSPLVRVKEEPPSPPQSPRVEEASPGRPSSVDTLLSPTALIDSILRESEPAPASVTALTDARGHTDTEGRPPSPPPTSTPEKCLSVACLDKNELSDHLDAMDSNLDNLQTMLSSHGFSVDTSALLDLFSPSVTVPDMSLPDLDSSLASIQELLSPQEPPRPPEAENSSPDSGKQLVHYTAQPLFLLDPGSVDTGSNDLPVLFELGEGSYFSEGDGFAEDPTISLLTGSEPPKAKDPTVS

The term AC50 denotes the concentration giving half of the maximal activity seen. As for `CCN(C(=O)c1cc(C)cc(OC[C@H](C)Nc2ccncc2)c1)C(C)C`, the AC50 in experiment [1] is 42 µM (active); in experiment [11] it was 4.97 µM (active); in [13], 18.2 µM (active). In addition, the compound was called inactive in experiment [2], in experiment [3], in experiment [4], in experiment [5], in experiment [6] and in experiment [7]. Besides, the call in [8], in experiment [9], in experiment [10], in [12], in [14] and in [15] was inactive. Besides, the call in experiment [16] was inactive.

`COCCOc1cc2cc(C(=O)NC3CCN(C(C)C)CC3)n(CC(=O)Nc3ccc(Cl)cn3)c2cn1`: the outcome in [1], in experiment [2], in experiment [4], in [5], in experiment [17] and in experiment [14] was inactive. Further, the call in experiment [15] was inactive. Moreover, the AC50 was 139 µM (active) in experiment [3]; 26.2 µM (active) in experiment [6]; 28.6 µM (active) in experiment [7]; 135 µM (active) in experiment [8]; 124 µM (active) in experiment [10]; 144 µM (active) in [11]. For the same compound, the half-maximal activity concentration (AC50) was 135 µM (active) in [18], 100 µM (active) in [12], 26.5 µM (active) in experiment [13] and 108 µM (active) in experiment [16].

For the compound `C1=CCCC=CCCC=CCC1`, the result in experiment [1], in experiment [2], in [3], in experiment [4], in [5] and in [6] was inactive. Also, the outcome in experiment [7], in [8], in experiment [9], in experiment [10], in experiment [11] and in [19] was inactive. The result in experiment [20], in experiment [18], in [13], in [14], in [15] and in [16] was inactive. Also, the half-maximal activity concentration (AC50) in experiment [12] was 165 µM (active).

With `CC(C)=CCC/C(C)=C\CO`, the outcome in experiment [1], in experiment [2], in experiment [3], in [4], in experiment [5] and in experiment [7] was inactive. The compound was classed as inactive in [8], in experiment [10], in experiment [20], in [18], in experiment [12] and in experiment [13]. Further, the result in [14], in [15] and in experiment [16] was inactive. For the same compound, the AC50 in experiment [11] was 7.34 µM (active).
